Among the data in ChEMBL document CHEMBL3988442, “University of Dundee, Small-Polar-MMV Screening Library” (2021) are Percent Effect values, retold here.

For some of these results: Entries with a potency or affinity are not part of this list.

One assay addresses T1, Ubiquitin-activating enzyme e1, putative (Leishmania donovani (strain BPK282A1)) (UniProt E9BSI1).
T1 sequence (whole entry): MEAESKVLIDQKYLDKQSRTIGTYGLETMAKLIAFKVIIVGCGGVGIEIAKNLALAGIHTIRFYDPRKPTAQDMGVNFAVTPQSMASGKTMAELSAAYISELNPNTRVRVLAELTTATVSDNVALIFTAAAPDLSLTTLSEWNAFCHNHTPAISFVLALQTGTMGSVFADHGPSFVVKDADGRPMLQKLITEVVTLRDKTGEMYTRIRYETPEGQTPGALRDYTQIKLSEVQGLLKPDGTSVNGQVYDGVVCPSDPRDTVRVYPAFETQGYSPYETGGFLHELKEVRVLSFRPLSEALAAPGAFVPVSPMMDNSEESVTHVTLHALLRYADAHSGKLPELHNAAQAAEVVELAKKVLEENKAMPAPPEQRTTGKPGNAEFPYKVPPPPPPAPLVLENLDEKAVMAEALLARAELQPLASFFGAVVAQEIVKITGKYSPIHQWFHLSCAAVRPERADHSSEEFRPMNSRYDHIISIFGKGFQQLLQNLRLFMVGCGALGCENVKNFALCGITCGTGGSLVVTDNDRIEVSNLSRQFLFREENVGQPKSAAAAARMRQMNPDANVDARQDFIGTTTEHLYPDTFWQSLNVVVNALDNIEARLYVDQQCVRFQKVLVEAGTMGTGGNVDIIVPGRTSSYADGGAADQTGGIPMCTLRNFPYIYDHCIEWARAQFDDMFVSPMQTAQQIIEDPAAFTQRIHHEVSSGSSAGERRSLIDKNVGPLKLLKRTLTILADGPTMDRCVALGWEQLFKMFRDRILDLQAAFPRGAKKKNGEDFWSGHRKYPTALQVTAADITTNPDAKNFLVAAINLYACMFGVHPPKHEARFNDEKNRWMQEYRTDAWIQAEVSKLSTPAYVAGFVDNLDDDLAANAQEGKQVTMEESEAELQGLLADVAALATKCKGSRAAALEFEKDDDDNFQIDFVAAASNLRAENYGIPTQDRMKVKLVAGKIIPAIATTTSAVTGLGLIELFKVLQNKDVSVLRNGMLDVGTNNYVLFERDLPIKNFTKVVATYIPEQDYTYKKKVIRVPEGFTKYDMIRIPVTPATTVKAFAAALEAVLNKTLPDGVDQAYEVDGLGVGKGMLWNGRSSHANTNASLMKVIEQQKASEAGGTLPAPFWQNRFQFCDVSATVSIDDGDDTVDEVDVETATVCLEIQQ
Kind of assay: Leishmania donovani Ubiquitin Activating Enzyme (LdE1). The assay is classed as functional. Further details: scale not given: direction of the effect not stated beside the values. Particulars: 30 µM.
Consider `Cn1cc(CN2CCn3cc(CNC(=O)C4CCC4)nc3C2)cn1`, for which the Percent Effect is 5.33%.
On to `CCNC(c1cccnc1)c1cc(C)cc(C)c1` (centres undefined), for which the Percent Effect is -3.8%.
For the molecule `Cc1nc(N2CC[C@@H](NC(=O)c3cnccn3)[C@H](O)C2)c2ccsc2n1`, the Percent Effect was found to be 8.11%.
In the case of `CC(C)C(C(=O)N1CCN(Cc2ccncc2)CC1)n1cncn1` (centres undefined), the Percent Effect came out at 7.79%.
Same read-out and setting: in the case of `CC1c2ncc(Cn3cncn3)n2CCN1C(=O)C1CCOCC1` (centres undefined) it was 10.7%; in that of `Cc1cnn(CCNCC(O)COc2ccc(C#N)cc2)c1` (centres undefined), 15.2%.
Still for that read-out and setting: as for `O=C(CCc1nccs1)N1CCN(c2cccnn2)CC1`, the figure is 10.4%.
Turning to `CC(O)CN(CC(=O)NC(=O)NCC(F)(F)F)c1ccccc1` (centres undefined), the Percent Effect is 7.79%.
`Cn1nccc1C(=O)N1CCOC(Cc2cccc(C(F)(F)F)c2)C1` (centres undefined): the Percent Effect was found to be 0%.
With `COC(=O)C(C)(C)NC(=O)C1CC(=O)N(C)C1` (centres undefined), the Percent Effect was -2.74%.

For the next assay, the target named is AMP-activated protein kinase, AMPK (Homo sapiens) (UniProt P54646+O43741+P54619+Q9UGJ0+Q9Y478+Q13131+Q9UGI9). In words: AMP-dependent Kinase enzyme assay. An in vitro enzyme assay that detects ADP turnover that is directly proportional to AMPK activity. This uses naive AMPK that is activated during the assay with MK-8722. The assay is classed as functional. Set-up: scale not given: direction of the effect not stated beside the values. Particulars: 30 µM.
In the case of `O=C(c1cnccn1)N1CCN(Cc2ccncc2)c2ncccc2C1`, the Percent Effect amounted to 2.52%.
Regarding `CS(=O)(=O)N1CCCCCC1C1CCN(c2ncccn2)CC1` (centres undefined), the Percent Effect amounted to 2.07%.
On the same count and under the same terms, as for `Cc1noc([C@@H]2CC[C@@H]3[C@@H](CCN3S(=O)(=O)c3cccnc3)O2)n1`, the figure is 9.76%.
For `COc1ccc(-c2noc(C(=O)NCCN3CCCCC3)n2)cc1OC`, the Percent Effect is -14.8%.
Consider `CNC(=O)[C@H]1C[C@H]2OCC[C@H]2N(Cc2ccc(C)o2)C1`, for which the Percent Effect is 4.6%.
As for `N#Cc1ccc(F)c(CN2CCCC2Cn2cccn2)c1` (centres undefined), the Percent Effect is -4.51%.
For the molecule `CC(C)CN1CCC(c2nc3c([nH]2)CC(C)(C)CNC3=O)C1` (centres undefined), the Percent Effect was -3.98%.
For `CSc1cc2c(cc1NC(=O)NCC(C)(C)C(N)=O)OCCO2`, the Percent Effect was 0.42%.
The same measure, in the same setting: in the case of `CC(C)C1CN(C(=O)c2ccc(C(N)=O)cc2)CCS1` (centres undefined) it was 1.75%.
The same measure, in the same setting: in the case of `Cc1ccc(-c2cc(CNC(=O)N3CCOC(C)C3)on2)cc1` (centres undefined) it was 7.2%; in that of `Cn1cc(N2CC3(CCN(Cc4cccs4)CC3)OCC2=O)cn1`, -1.55%.
Turning to `CCc1noc(C2CCN(C(=O)CCn3nc(C)cc3C)CC2)n1`, the Percent Effect was 0.146%.
Consider `NC(=O)COc1cccc(C(=O)N2CCCC(n3ccnc3)C2)c1` (centres undefined), for which the Percent Effect was -5.3%.
Consider `CCCc1cc(C(=O)N(C)Cc2cccc3ncccc23)n(C)n1`, for which the Percent Effect was 2.46%.
With `CCOCC1CN(Cc2ccoc2)Cc2nn(CC3CC3)cc21` (centres undefined), the Percent Effect stood at 4.81%.
As to `Cn1nc(C2CCCN(Cc3ccsc3)C2)c2nccnc21` (centres undefined), the Percent Effect was determined as 11.9%.
Same read-out and setting: as for `CCS(=O)(=O)N1CCOC2(CCCN(c3ccc(C)nn3)C2)C1` (centres undefined), the figure is 3.56%; as for `CCN(CCC(F)(F)F)C(=O)Nc1cccc(N2CCOCC2)c1`, -8.53%.
Same read-out and setting: as for `Cc1nn(C)cc1CN1CCC(C2Nc3ccccc3S(=O)(=O)N2)CC1` (centres undefined), the figure is 11.9%; as for `COCCCNC(=O)CN1CCCC1c1c(C)nn(C)c1Cl` (centres undefined), -7.07%.
For the molecule `Cc1ccccc1CN1CCN(CC(=O)Nc2cccnc2)CC1`, the Percent Effect is -360%.
On the same count and under the same terms, as for `CS(=O)(=O)N1CCOCC2(CN(Cc3ccsc3)CCO2)C1` (centres undefined), the figure is -1.43%.
Take `c1cncc(COCc2nnc3n2CCN(Cc2ccoc2)C3)c1`: the Percent Effect came out at 3.03%.
On the same count and under the same terms, as for `CCN1C(=O)CCC12CCCN(Cc1nccs1)CC2` (centres undefined), the figure is 11.7%.
On the same count and under the same terms, in the case of `O=C(Nc1cnn(CCN2CCOCC2)c1)c1cc(F)ccc1F` it was -3.4%; in that of `O=C(N[C@@H]1CN(Cc2ccc3c(c2)OCO3)[C@@H]2CCCO[C@@H]21)C1CC1`, -0.94%; in that of `Cc1noc(Cl)c1CCC(=O)N1CCC(CC(N)=O)CC1`, -6.93%.
In the case of `c1ncn(CC2CCCCN2Cc2noc(C3CC3)n2)n1` (centres undefined), the Percent Effect worked out at 0.834%.
For `Cc1ccc(CNS(=O)(=O)CC2=NC(=O)n3cccc3C2=O)cc1`, the Percent Effect stood at 7.77%.
The same measure, in the same setting: as for `Cn1cc(CN2CCn3cc(CNC(=O)C4CCC4)nc3C2)cn1`, the figure is 4.55%; as for `CCNC(c1cccnc1)c1cc(C)cc(C)c1` (centres undefined), 4.33%; as for `Cc1nc(N2CC[C@@H](NC(=O)c3cnccn3)[C@H](O)C2)c2ccsc2n1`, -4.4%.
On the same count and under the same terms, as for `CC(C)C(C(=O)N1CCN(Cc2ccncc2)CC1)n1cncn1` (centres undefined), the figure is 4.2%; as for `CC1c2ncc(Cn3cncn3)n2CCN1C(=O)C1CCOCC1` (centres undefined), -5.52%; as for `Cc1cnn(CCNCC(O)COc2ccc(C#N)cc2)c1` (centres undefined), -8.43%.
With `O=C(CCc1nccs1)N1CCN(c2cccnn2)CC1`, the Percent Effect came to 4.08%.
Take `CC(O)CN(CC(=O)NC(=O)NCC(F)(F)F)c1ccccc1` (centres undefined): the Percent Effect amounted to 6%.
For `Cn1nccc1C(=O)N1CCOC(Cc2cccc(C(F)(F)F)c2)C1` (centres undefined), the Percent Effect is 0.696%.
For the molecule `COC(=O)C(C)(C)NC(=O)C1CC(=O)N(C)C1` (centres undefined), the Percent Effect is -4.39%.
